Source: PubChem BioAssay (NCATS)
Records with an inconclusive call do not appear. Active and inactive are the calls of the source. Unless noted, the call rests on the fitted dose curve; in most records, active means well fitted curve in the direction sought with a large enough effect; inconclusive means small, poorly fitted or top-dose-only effect, or another doubt; inactive means no such curve, though single readings can be large; an effect the other way counts as inactive or inconclusive.

Tests used:
[1] = target: Androgen receptor (Homo sapiens) (UniProt P10275); assay: qHTS assay for small molecule agonists of androgen receptor signaling (AID 588515; active means well fitted curve in the direction sought with a large enough effect in the signal ratio, with a control signal flat; the % refers to the signal ratio; further: on the % scale 0 is the no-effect control and ±100 the full control effect); settings: AR-UAS-bla HEK293, beta-lactamase ratio, agonist 16 h; activation: stronger effect = higher value
How it was run: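 Stimulation of an AR-responsive β-lactamase reporter in GripTite HEK293 cells was measured after 16 h compound exposure at 37 °C, via CCF4 fluorescence after 2 h RT. EC50 from Hill fits, normalized to R1881 at 30 nM.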

[2] = target: Androgen receptor (Homo sapiens) (UniProt P10275); assay: qHTS assay for small molecule antagonists of androgen receptor signaling (AID 588516; active means well fitted curve in the direction sought with a large enough effect in the signal ratio, with a control signal flat, not every such curve was filed as active; the % refers to the signal ratio; further: on the % scale 0 is the no-effect control and ±100 the full control effect); settings: AR-UAS-bla HEK293, beta-lactamase ratio, antagonist mode, 16 h; series mostly up to 76.8 µM
How it was run: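 AR-UAS-bla GripTite HEK 293 cells (2000/well) treated with compound titrations plus 10 nM R1881 for 16 h at 37C. Beta-lactamase read by CCF4 FRET (460/530 nm); IC50 from Hill fits, normalized to R1881 and DMSO control wells.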

[3] = target: Bile acid receptor (Homo sapiens) (UniProt Q96RI1); assay: qHTS assay for small molecule antagonists of farnesoid X receptor signaling (AID 588526; calls by dose curve; further: on the % scale 0 is the no-effect control and ±100 the full control effect); settings: HEK293T FXR-UAS-bla, beta-lactamase ratio, antagonist mode; series mostly up to 76.7 µM
How it was run: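 Antagonist mode: titrated compounds tested against chenodeoxycholic acid stimulation (normalized to 50 uM CDCA and DMSO) in GeneBLAzer HEK293T cells for 16 h. Beta-lactamase read by CCF4 fluorescence; IC50 from Hill fits.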

[4] = target: Glucocorticoid receptor (Homo sapiens) (UniProt P04150); assay: qHTS assay for small molecule agonists of glucocorticoid receptor signaling (AID 588532; active means well fitted curve in the direction sought with a large enough effect in the signal ratio, with a control signal flat; the % refers to the signal ratio;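 further: 100% = dexamethasone at 0.1 µM and 0% = DMSO only wells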); settings: HeLa MMTV-bla, beta-lactamase ratio, agonist, 18 h; stronger effect = higher value; percent of dexamethasone control, DMSO zero
How it was run: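 MMTV-bla HeLa beta-lactamase reporter cells in 1% charcoal/dextran FBS medium, compounds up to 92 uM for 18 h at 37 C, CCF4 readout; normalized to 0.1 uM dexamethasone (100%), EC50 and efficacy from Hill fits.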

[5] = target: Glucocorticoid receptor (Homo sapiens) (UniProt P04150); assay: qHTS assay for small molecule antagonists of glucocorticoid receptor signaling (AID 588533; active means well fitted inhibition curve with a large enough effect in the signal ratio, with a control signal flat, not every such curve was filed as active; the % refers to the signal ratio; further: on the % scale 0 is the no-effect control and ±100 the full control effect); settings: HeLa MMTV-bla, GRE beta-lactamase ratio, antagonist mode, 18 h; series mostly up to 76.8 µM
How it was run: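 Antagonist-mode qHTS: compound titrations added to GRE-bla HeLa cells, then dexamethasone 2 nM final; 18 h, 37 C. CCF4 FRET fluorescence normalized to dexamethasone and DMSO; IC50 from Hill fit.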

[6] = target: Peroxisome proliferator-activated receptor delta (Homo sapiens) (UniProt Q03181); assay: qHTS assay for small molecule antagonists of peroxisome proliferator-activated receptor delta signaling (AID 588535; active means well fitted inhibition curve with a large enough effect in the signal ratio, with a control signal flat, not every such curve was filed as active; the % refers to the signal ratio); settings: HEK293T PPARd-UAS-bla, beta-lactamase FRET ratio, 18 h; series mostly up to 76.7 µM
How it was run: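 Fluorescence from CCF4-loaded GeneBLAzer PPAR-delta-UAS-bla HEK293T cells (2 hrs RT loading) quantified reporter inhibition after an 18 hr, 37 C compound exposure across a titration.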

[7] = target: Peroxisome proliferator-activated receptor gamma (Homo sapiens) (UniProt P37231); assay: qHTS assay for small molecule antagonists of peroxisome proliferator-activated receptor gamma signaling (AID 588537; active means well fitted inhibition curve with a large enough effect in the signal ratio, with a control signal flat, not every such curve was filed as active; the % refers to the signal ratio;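 further: reporter cells co-stimulated with 50 nM rosiglitazone agonist during compound treatment; % of control where 0% means no effect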); settings: HEK293 PPARg-UAS-bla, beta-lactamase ratio, antagonist mode; series mostly up to 76.8 µM
How it was run: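 Fluorescence at 460 and 530 nm (405 nm excitation) reported beta-lactamase cleavage of CCF4 after 2 h room-temperature loading. HEK293 reporter cells in 1% charcoal/dextran-treated FBS had received compound and rosiglitazone for 16 h.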

[8] = qHTS assay for small molecule activators of the p53 signaling pathway (AID 651743; active means well fitted activation curve with a large enough effect in the signal ratio, not every such curve was filed as active; the % refers to the signal ratio; further: % of control where 0% means no effect); settings: HCT-116 p53RE-bla, beta-lactamase FRET ratio, 16 h; activation: stronger effect = higher value
How it was run: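 Following 16 hours of compound exposure at 37 C, HCT-116 cells bearing the p53RE-bla reporter were loaded with LiveBLAzer B/G FRET substrate for 2 hours at room temperature and fluorescence intensity was recorded.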

[9] = target: Cytochrome P450 3A4 (Homo sapiens) (UniProt P08684); assay: qHTS Assay for Inhibitors and Substrates of Cytochrome P450 3A4 (AID 884); settings: recombinant CYP3A4, Luciferin-PPXE luminescence; series mostly up to 57.1 µM; further: potency means the concentration at half of the fitted maximal effect; nearly all actives have a fitted effect of over 50% in size
How it was run: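 Luminescent readout of luciferin produced by CYP3A4 (20 nM) dealkylation of Luciferin-PPXE, 25 uM (its KM). NADPH-driven reaction ran 60 min at RT after 10 min compound preincubation; data scaled to 57 uM ketoconazole as 100% inhibition.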

[10] = target: Cytochrome P450 3A4 (Homo sapiens) (UniProt P08684); assay: qHTS Assay for Activators of Cytochrome P450 3A4 (AID 885); settings: recombinant CYP3A4, Luciferin-PPXE luminescence, 60 min; series mostly up to 57.1 µM; further: nearly all actives have a fitted effect of over 65% in size
How it was run: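 Activators are scored by enhanced luminescence from CYP3A4 conversion of luciferin-PPXE (25uM, equal to KM) to luciferin, after 60 min at RT with an NADPH-regenerating system.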

[11] = target: DNA dC->dU-editing enzyme APOBEC-3G (Homo sapiens) (UniProt Q9HC16); assay: qHTS for inhibitors of Vif-A3G interactions: Validation (AID 588379); settings: Vif-A3G protein interaction assay; series mostly up to 46.1 µM; further: potency means the concentration at half of the fitted maximal effect
How it was run: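 Yellow fluorescence (Ex 488, Em 500-530) of Vif-coexpressing HeLa A3G-eYFP cells, scanned by Acumen cytometer, reports blocked A3G degradation. Cells plated at 700/well overnight at 37 deg C before compound addition, then a further overnight compound incubation at 37 deg C.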

[12] = qHTS assay for small molecule agonists of the antioxidant response element (ARE) signaling pathway (AID 651741; active means well fitted activation curve with a large enough effect in the signal ratio; the % refers to the signal ratio; further: potency means the concentration at half of the fitted maximal effect; on activation: % of control where 0% means no effect); settings: HepG2 ARE-bla reporter, beta-lactamase FRET ratio, 16 h; series mostly up to 96 µM
How it was run: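 Stably integrated ARE-beta-lactamase reporter HepG2 cells; 16 h compound incubation, 37 C; LiveBLAzer FRET substrate 2 h at room temperature; fluorescence intensity.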

[13] = target: Vitamin D3 receptor (Homo sapiens) (UniProt P11473); assay: qHTS assay for small molecule antagonists of vitamin D receptor signaling (AID 588541; calls by dose curve); settings: HEK293T VDR-UAS-bla, beta-lactamase ratio, antagonist mode; series mostly up to 76.7 µM
How it was run: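 VDR-UAS-bla HEK293T cells in 2% charcoal-stripped FBS were stimulated with 1-alpha,25-dihydroxyvitamin D3 (3 nM final) plus compound for 16 h at 37 C. The beta-lactamase CCF4 readout was normalized to 50 nM agonist and DMSO, and Hill fits gave IC50.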

Sequence of Glucocorticoid receptor (Homo sapiens) (P04150 whole entry, looked up): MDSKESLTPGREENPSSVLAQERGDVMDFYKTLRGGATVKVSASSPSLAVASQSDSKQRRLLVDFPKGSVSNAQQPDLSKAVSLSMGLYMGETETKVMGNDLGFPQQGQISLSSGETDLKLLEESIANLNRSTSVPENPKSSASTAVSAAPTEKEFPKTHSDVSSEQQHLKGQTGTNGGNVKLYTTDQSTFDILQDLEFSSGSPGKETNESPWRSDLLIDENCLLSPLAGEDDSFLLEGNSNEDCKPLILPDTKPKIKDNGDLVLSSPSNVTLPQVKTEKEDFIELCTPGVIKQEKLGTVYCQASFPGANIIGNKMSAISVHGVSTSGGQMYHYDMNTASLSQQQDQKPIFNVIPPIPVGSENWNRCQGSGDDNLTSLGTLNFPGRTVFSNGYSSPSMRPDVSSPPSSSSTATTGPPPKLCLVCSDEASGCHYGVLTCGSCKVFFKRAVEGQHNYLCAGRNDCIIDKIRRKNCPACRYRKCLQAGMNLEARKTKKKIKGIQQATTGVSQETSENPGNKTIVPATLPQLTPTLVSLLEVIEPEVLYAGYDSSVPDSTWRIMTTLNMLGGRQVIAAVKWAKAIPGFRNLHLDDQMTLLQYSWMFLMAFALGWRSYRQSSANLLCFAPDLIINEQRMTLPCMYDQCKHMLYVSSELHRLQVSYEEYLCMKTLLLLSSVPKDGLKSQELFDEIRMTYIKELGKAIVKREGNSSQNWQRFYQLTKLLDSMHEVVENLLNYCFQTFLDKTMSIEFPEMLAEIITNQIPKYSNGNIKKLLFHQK
Sequence of Androgen receptor (Homo sapiens) (P10275 whole entry, looked up): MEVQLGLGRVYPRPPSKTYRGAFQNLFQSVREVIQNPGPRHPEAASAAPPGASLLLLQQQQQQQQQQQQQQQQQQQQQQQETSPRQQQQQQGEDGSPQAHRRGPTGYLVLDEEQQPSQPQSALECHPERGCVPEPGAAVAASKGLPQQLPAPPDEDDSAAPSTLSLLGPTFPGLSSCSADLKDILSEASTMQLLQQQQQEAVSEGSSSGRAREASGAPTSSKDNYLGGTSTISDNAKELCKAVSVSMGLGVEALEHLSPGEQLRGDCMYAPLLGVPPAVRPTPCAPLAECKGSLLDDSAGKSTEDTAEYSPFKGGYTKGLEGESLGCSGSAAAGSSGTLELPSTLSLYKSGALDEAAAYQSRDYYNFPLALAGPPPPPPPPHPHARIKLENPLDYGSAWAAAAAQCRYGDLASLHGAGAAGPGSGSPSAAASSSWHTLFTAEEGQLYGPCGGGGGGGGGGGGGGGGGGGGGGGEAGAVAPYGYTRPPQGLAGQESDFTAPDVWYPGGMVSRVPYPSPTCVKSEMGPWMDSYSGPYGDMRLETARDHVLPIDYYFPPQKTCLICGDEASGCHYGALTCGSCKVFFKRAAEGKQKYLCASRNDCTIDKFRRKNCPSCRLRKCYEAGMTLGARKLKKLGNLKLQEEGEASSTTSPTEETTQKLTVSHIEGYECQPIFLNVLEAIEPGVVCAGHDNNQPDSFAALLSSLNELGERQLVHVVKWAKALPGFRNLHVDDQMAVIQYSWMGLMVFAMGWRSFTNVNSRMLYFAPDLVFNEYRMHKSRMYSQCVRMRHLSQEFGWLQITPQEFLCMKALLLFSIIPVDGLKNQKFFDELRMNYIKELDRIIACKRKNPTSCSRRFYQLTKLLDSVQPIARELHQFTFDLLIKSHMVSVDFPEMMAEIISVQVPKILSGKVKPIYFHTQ
Sequence of Bile acid receptor (Homo sapiens) (Q96RI1 whole entry, looked up): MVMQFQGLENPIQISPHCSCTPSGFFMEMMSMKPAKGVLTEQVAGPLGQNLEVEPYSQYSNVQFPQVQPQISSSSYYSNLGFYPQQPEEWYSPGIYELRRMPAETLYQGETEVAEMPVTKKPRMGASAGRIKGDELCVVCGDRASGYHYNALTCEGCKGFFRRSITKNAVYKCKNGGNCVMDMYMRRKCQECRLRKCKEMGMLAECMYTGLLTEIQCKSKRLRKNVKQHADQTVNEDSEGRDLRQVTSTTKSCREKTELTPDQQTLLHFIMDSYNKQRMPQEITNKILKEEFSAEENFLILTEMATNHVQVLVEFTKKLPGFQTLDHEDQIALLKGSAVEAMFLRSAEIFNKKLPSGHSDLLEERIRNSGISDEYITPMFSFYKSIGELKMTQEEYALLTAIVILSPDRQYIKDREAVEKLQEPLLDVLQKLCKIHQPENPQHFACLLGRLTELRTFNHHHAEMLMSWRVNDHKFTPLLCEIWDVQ
Sequence of Vitamin D3 receptor (Homo sapiens) (P11473 whole entry, looked up): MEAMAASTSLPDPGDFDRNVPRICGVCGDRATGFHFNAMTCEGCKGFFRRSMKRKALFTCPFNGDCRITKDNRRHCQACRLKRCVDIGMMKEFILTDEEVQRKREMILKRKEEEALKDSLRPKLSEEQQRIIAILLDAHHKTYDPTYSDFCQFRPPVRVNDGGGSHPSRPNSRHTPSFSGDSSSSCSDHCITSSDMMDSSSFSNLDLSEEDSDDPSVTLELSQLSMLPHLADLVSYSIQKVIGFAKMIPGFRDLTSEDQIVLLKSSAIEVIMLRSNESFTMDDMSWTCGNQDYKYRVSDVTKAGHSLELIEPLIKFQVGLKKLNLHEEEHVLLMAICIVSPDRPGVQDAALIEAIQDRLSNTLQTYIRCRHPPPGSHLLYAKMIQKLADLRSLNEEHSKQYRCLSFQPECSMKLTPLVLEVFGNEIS
Sequence of DNA dC->dU-editing enzyme APOBEC-3G (Homo sapiens) (Q9HC16 whole entry, looked up): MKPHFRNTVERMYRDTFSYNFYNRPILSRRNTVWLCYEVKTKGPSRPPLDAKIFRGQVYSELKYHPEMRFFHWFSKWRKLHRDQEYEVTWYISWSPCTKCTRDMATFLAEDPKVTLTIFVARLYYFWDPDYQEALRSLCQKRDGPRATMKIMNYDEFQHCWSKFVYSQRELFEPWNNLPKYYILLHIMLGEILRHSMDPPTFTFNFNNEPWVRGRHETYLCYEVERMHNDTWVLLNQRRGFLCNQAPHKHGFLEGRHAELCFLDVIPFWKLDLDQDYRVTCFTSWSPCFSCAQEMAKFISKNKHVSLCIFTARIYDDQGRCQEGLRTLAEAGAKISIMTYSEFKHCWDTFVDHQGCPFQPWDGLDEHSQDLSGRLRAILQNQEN
Sequence of Peroxisome proliferator-activated receptor delta (Homo sapiens) (Q03181 whole entry, looked up): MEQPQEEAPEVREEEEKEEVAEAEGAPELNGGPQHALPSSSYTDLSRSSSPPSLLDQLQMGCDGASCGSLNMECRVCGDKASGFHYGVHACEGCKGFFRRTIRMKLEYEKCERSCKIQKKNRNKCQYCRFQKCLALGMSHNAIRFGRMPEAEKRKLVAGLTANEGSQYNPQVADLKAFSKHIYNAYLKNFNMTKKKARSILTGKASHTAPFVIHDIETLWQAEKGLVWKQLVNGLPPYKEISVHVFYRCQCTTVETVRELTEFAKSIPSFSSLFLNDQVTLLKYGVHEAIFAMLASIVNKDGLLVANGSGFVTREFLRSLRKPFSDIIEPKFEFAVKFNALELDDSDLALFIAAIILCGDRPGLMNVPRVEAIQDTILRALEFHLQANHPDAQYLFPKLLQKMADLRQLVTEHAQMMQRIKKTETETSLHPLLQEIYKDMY
Sequence of Cytochrome P450 3A4 (Homo sapiens) (P08684 whole entry, looked up): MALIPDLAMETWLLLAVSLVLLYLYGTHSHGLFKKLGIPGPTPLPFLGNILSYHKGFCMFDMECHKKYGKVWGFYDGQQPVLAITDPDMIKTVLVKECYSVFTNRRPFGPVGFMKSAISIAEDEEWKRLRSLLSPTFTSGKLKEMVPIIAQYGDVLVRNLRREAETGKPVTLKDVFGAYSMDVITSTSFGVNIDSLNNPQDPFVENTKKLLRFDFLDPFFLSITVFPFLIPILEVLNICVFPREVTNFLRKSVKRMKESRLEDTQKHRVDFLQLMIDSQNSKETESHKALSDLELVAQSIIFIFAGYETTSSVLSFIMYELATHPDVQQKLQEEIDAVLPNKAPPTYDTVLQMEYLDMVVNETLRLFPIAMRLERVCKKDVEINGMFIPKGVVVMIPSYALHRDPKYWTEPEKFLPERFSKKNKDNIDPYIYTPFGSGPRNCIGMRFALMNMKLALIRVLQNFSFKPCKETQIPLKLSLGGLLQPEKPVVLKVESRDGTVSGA
Sequence of Peroxisome proliferator-activated receptor gamma (Homo sapiens) (P37231 whole entry, looked up): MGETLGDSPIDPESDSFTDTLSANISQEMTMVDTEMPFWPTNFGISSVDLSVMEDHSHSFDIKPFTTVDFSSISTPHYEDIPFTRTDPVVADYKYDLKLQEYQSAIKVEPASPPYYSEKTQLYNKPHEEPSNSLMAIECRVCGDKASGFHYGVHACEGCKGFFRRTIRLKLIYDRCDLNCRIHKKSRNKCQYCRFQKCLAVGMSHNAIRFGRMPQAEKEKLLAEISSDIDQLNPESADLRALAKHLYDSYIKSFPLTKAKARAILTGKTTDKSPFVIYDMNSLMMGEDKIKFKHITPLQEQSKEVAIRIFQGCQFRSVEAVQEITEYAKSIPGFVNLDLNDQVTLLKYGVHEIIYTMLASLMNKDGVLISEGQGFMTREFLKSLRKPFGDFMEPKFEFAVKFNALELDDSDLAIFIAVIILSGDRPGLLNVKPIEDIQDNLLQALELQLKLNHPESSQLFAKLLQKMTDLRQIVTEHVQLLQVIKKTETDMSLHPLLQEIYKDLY

CCCCCCCCCCCCCCCCCC(N)=O
inactive: activation [1] 5.45% | outcome [2] | Potency [3] | activation [4] -6.09% | Potency [5] | Potency [6] | Potency [7] | activation [8] 0.913%

Cc1cccc(-c2cc(=O)c3cc(Br)ccc3o2)c1
active: Potency [9] 12.6 µM
inactive: Potency [10] | Potency [11]

O=C1CC(c2ccccc2O)Oc2ccc(O)cc21 (stereo not drawn)
inactive: Potency [10] | Potency [11]

COC(=O)c1cccc(C)c1S(=O)(=O)NC(=O)Nc1nc(OCC(F)(F)F)nc(N(C)C)n1
inactive: activation [1] 3.18% | outcome [2] | Potency [3] | activation [4] -2.8% | Potency [6] | Potency [7] | Potency [12]

CC1(C)CC[C@]2(C(=O)O)CC[C@]3(C)C(=CCC4[C@@]5(C)CC[C@H](O)C(C)(C)C5[C@H](O)C[C@]43C)C2C1 (stereo partly drawn)
inactive: Potency [10] | Potency [11]

COc1ccccc1-c1oc2ccccc2c(=O)c1O
inactive: Potency [10] | Potency [11]
active: Potency [9] 25.1 µM

CC[C@@H]1CN2CCc3cc(OC)c(OC)cc3[C@@H]2C[C@@H]1C[C@H]1NCCc2cc(OC)c(OC)cc21
inactive: Potency [10] | Potency [11]

C=Cc1ccc(P(c2ccccc2)c2ccccc2)cc1
inactive: activation [1] 8.38% | outcome [2] | Potency [3] | activation [4] -2.27% | Potency [5] | Potency [6] | Potency [7] | Potency [13] | Potency [12]

C=C1C(=O)O[C@@H]2C3OC3(C)CC/C=C(\C)CC[C@@H]12 (stereo partly drawn)
inactive: Potency [10] | Potency [11]

COc1ccc(-c2coc3ccc(OC4OC(COC(C)=O)C(OC(C)=O)C(OC(C)=O)C4OC(C)=O)c(OC(C)=O)c3c2=O)cc1 (stereo not drawn)
inactive: Potency [10] | Potency [11]

CCCCCCCC[Si](Cl)(Cl)Cl
inactive: activation [1] 3.85% | outcome [2] | Potency [3] | Potency [5] | Potency [7] | Potency [13] | activation [8] 0.514%

C[Si](Cl)(Cl)[Si](C)(Cl)Cl
inactive: activation [1] 0.564% | outcome [2] | Potency [3] | activation [4] -3.8% | Potency [5] | Potency [6] | Potency [7] | Potency [13] | Potency [12] | activation [8] 0.0231%

O=C(O)c1ccc2c(c1)C(=O)OC2=O
inactive: activation [1] 5.43% | outcome [2] | Potency [3] | activation [4] 1.9% | Potency [5] | Potency [13] | activation [8] -0.551%

C=C(C)C(=O)OCCCCCCCCCCCCCCCC
inactive: activation [1] 10.8% | outcome [2] | Potency [3] | activation [4] 0.746% | Potency [5] | Potency [6] | Potency [7] | Potency [13] | Potency [12] | activation [8] -3.74%

C[C@H]1[C@H](C)CC[C@]2(C(=O)O)CC[C@]3(C)C(=CCC4[C@@]5(C)C[C@@H](O)[C@H](O)[C@@](C)(CO)[C@@H]5CC[C@]43C)[C@H]12 (stereo partly drawn)
inactive: Potency [10] | Potency [11]

COC(=O)c1c(Cl)nn(C)c1S(=O)(=O)NC(=O)Nc1nc(OC)cc(OC)n1
inactive: activation [1] 5.65% | outcome [2] | Potency [3] | activation [4] -2.96% | Potency [6] | Potency [7]

Cc1cc(=O)cc2oc3cc(N)c(-c4c(C)cc(O)cc4O)c(C)c3nc1-2
inactive: Potency [10] | Potency [11]

O=C(O)[C@H]1[C@H]2C[C@H]3c4[nH]c5ccccc5c4CCN3C[C@@H]2CC[C@@H]1O
inactive: Potency [10] | Potency [11]

Cn1c(=O)[nH]c(=O)n(C2CCC(O)CC2)c1=O (stereo not drawn)
inactive: activation [1] 1.63% | outcome [2] | Potency [3] | activation [4] -2.18% | Potency [5] | Potency [6] | Potency [7] | Potency [13] | activation [8] 2.9%

COc1cc2c(Cc3c4c5c(cc(OC)c(OC)c5c5c(OC)c(OC)ccc35)CCN4C)c3c4c(cc(OC)c(OC)c4c2cc1OC)CCN3C
inactive: Potency [10] | Potency [11]

COc1ccc2c(c1OC)C(Cc1ccccc1)N1CCc3cc4c(cc3C1=C2)OCO4 (stereo not drawn)
inactive: Potency [10] | Potency [11]
active: Potency [9] 0.199 µM

COc1cc(/C=C/C(=O)c2cccs2)cc(OC)c1OC
inactive: Potency [10] | Potency [11]

CCC/C(=N\OCC)C1=C(O)CC(O)(CC(C)S(=O)(=O)CC)CC1=O (stereo not drawn)
inactive: activation [1] -4% | outcome [2] | Potency [3] | activation [4] -6.04% | Potency [5] | Potency [7] | Potency [13] | activation [8] -2.69%
active: Potency [12] 54.5 µM

Cc1ccc(C(=O)[C@@H]2[C@H]3C4COC(O4)C(=O)[C@@H]3[C@H]3C=Cc4ccccc4N32)cc1 (stereo partly drawn)
active: Potency [9] 25.1 µM
inactive: Potency [10] | Potency [11]

CNc1nc(=O)n(C2CCCCC2)c(=O)n1C
inactive: activation [1] -4.83% | outcome [2] | Potency [3] | activation [4] -5.96% | Potency [5] | Potency [7] | Potency [13] | Potency [12] | activation [8] 0.353%

COc1cccc2oc(-c3ccccc3)cc(=O)c12
inactive: Potency [10] | Potency [11]

COc1cc2c(C=O)c3c4c(cc(OC)c(OC)c4c2cc1OC)CCN3C
inactive: Potency [10]
active: Potency [9] 2 µM | Potency [11] 21.1 µM

CC(=O)N(CCN(C(C)=O)C(C)=O)C(C)=O
inactive: activation [1] 11.2% | outcome [2] | Potency [3] | activation [4] -10.7% | Potency [5] | Potency [6] | Potency [13] | activation [8] 0.892%

O=C(/C=C/c1ccc2c(c1)OCO2)c1cccs1
active: Potency [9] 0.501 µM
inactive: Potency [10] | Potency [11]

CC(C)(C)C(O)/C(=C\c1ccc(Cl)cc1)n1cncn1 (stereo not drawn)
inactive: activation [1] -3.93% | outcome [2] | Potency [3] | activation [4] 0.903% | Potency [5] | Potency [6] | Potency [7] | Potency [13] | activation [8] -2.96%

CC(=O)[C@@H]1[C@H]2[C@H](C(=O)[C@H]3OC[C@@H]2O3)[C@H]2C=Cc3ccccc3N21
inactive: Potency [10] | Potency [11]

Cc1ccc(C(=O)c2ccccc2)cc1
inactive: activation [1] 1.33% | outcome [2] | Potency [3] | activation [4] 2.58% | Potency [7] | Potency [13] | Potency [12] | activation [8] 3.79%
